# Results published in the supplement of paper PMC6555819.
# Test system: PXR:RXRa (NR concentration 270 nM, RXRa partner concentration 90 nM)
# Assay: PBM binding z-score (relative to random genomic background probes); higher = stronger binding; sequences stand for … in GC…GCGATTGACAGCGTAGAATGAAGG
# In short: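 Regression normalization was applied to scanned fluorescence from custom Agilent 4×180K protein-binding microarrays. Before scanning, arrays were incubated 1 h with ligand-free nuclear receptor dimers, and binding was detected with antibodies against each partner (one per run). Binding z-scores use the random background probes as reference.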
row,Sequence,PBM binding z-score
1,TATACAGGGTCAAAGGCCCGAGTACGAATGTCGA,3.57
2,TCTTGTAGCTCAAGCAGGTTAAGAAAGCCTGAGT,-0.102
3,TCTTGTGGATCAAAGGTTAAGAAAGCCGAAGCCT,1.98
4,TCTTGTAGTTCAAGCAGGTTAAGAAAGCCTGAGT,2.26
5,CCTACTGGGCCAAAGGTCACTGATTCCAATGCTC,5.27
6,TCTGCAAGGTCAACGATGGTCAGCTAATCTGCTA,4.57
7,GCAGACAGGTGAAACGAAGGTAACTCAGGGTGGC,0.0362
8,ATCGAAAGCTCGAAGGTGAGTATACCCACCCGAA,-0.547
9,CATACAGGGTCAGCAAGGCCAGAGTAGGGACGGC,2.66
10,TCATATCGGTAAAGGTGAAAGTCGAACGATATGA,0.507
11,CCTTACGGGTCACTGACAGGCTATAGCATTTGGA,2.94
12,GTACCAAGCTGAATAGGTCGTTGATGAGTAGGCG,-0.255
13,CCTGGTAGGTCAATGGTCAGCTAAAGCAGCTCGC,1.29
14,CGTCCAAGGTGAGCAGGTCAGTGAAAGCGACGTG,0.116
15,TCATATAGGTAAACGTGAAAGTCGAACGATATGA,0.122
16,TCGAGTGGGTTAGTCGGGGCATTCAGCCAACATA,0.291
17,AGAATGAGGTTGTTAAGATCAGGGAATTGCGGTC,0.362
18,CTCGAAAGGTCGGTTAAGGTGAGTATACGGATAA,2.61
19,CGTAGTTGGTCAAGGTCACACACGCTATAGGTAC,4.02
20,CCTGCTAGGTCAATGGTGAGCTAAAGCAGCTCGC,0.37

row,Sequence,PBM binding z-score
1,CCTTACGTGTCAAGGTTATAGCACGGGTGGTACG,0.998
2,CAAACTAGGTCAAGAGGTCAAAGTCCGCTTCCCG,6.2
3,TAGCCTTGGTCAGATCGGGCCAGTATACGCTATA,-0.578
4,CCAGACAGGTGAAAGGGAACTCAGTCTGGTACGC,-0.0959
5,TCGAGTAGGTTACCAATGGGGCAGTCAGCTTTCT,-0.103
6,TCTCGTAGATCAGCAGGTTAAGAAAGCTGGCCAA,-0.00394
7,CGTCCAAGGCCAGAGAGGTCAGTGAATGCCGAGT,3.1
8,CCAGACAGGTGCGAAGGTAACTCAGCCTCGATTA,-0.494
9,CCTATTGGGCCAAAAAGGTCATTGATGCCGATAA,4.74
10,CGTCCAAGGTCAAGGTCATTGAAAGAGACTCGAA,5.75
11,ATCTCTAGGTAAAGATAGTTAAGTGAATGCAAAT,-0.33
12,TCGTGTAGATCAAAGGTTAAGAAAGCCGAAGCCT,1.9
13,ACAGACAGATGATGAAGGTAACTCAGGCTATCAT,-0.0799
14,AGAATGAGGGCAATGAGTTGATAGCACGGGTGGC,1.89
15,CCTACTGGGCCACGAAAGGTCATTTATTCAGTGA,5.07
16,ACTTACGGGTCAACGAGGTTATAGAACGCGTATA,5.08
17,TAGCCTAGGTCATTCAGGGGCCAGTATAGAAAGC,2.57
18,GCTTACGGGTCAAAGGTTATAGCTTGAATAGAAT,5.86
19,CGAACTAGGTCATGGACAGTGAATCTCCGCACGC,1.36
20,CAAACTAGGTCAAAGGTCTAAGTCGAGCCAACCA,3.11
